Data: PubChem BioAssay (NCATS)
Results filed as inconclusive are left out. Active and inactive are the calls of the source. Calls follow the shape of the dose curve; as a rule, active = well fitted cell-killing curve with a large enough effect; inconclusive = small, poorly fitted or top-dose-only effect; inactive = no such curve, though single readings can be large or run the other way.

Assay: qHTS of pediatric cancer cell lines to identify multiple opportunities for drug repurposing: Primary screen for SJ-GBM2 cells (AID 1347091);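 as to activity change, negative = cytotoxic: plate controls were DMSO neutral control for no effect and bortezomib for full effect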
Settings: SJ-GBM2 viability, CellTiter-Glo luminescence, 48 h; series mostly up to 46 µM; activity change, negative = cytotoxic: at the top concentration
Procedure, shortened: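 Eight- or eleven-point concentration series, 48 h treatment at 37 degrees C in growth media; readout CellTiter-Glo luminescence. Potency and efficacy were taken from the concentration-response curves.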
Potency is read from the fitted curve at half-maximal effect.

SMILES	Potency	activity change, negative = cytotoxic
Fc1cc(-c2cccc3ncc(-c4cnn(C5CCNCC5)c4)nc23)cc(F)c1CN1CCOCC1	16.6 µM (active)	–
C[C@@H](Oc1cc(-c2cnn(C3CCNCC3)c2)cnc1N)c1c(Cl)ccc(F)c1Cl	0.0743 µM (active)	–
CN(C)CCCN=c1c2ccccc2n(C)c2[nH]c(=O)n(C)c(=O)c12	1.87 µM (active)	–
CC1(O)CC(c2nc(-c3ccc4ccc(-c5ccccc5)nc4c3)c3c(N)nccn23)C1 (stereo not drawn)	10.5 µM (active)	–
Nc1cccc(-c2cc3c(Oc4cccc(O)c4)ncnc3[nH]2)c1	20.9 µM (active)	–
Cc1cc(CN2CCN(c3c(Br)cnc4nc(-c5ccc(N6CCN(C)CC6)cc5)[nH]c34)CC2)no1	5.9 µM (active)	–
COc1cc2c(Oc3ccc4[nH]c(C)cc4c3F)ncnc2cc1OCCCN1CCCC1	6.62 µM (active)	–
Cn1cncc1[C@@](N)(c1ccc(Cl)cc1)c1ccc2c(c1)c(-c1cccc(Cl)c1)cc(=O)n2C	20.9 µM (active)	–
Cc1cc(N2CCOCC2)cc2[nH]c(-c3c(NC[C@@H](O)c4cccc(Cl)c4)cc[nH]c3=O)nc12	16.6 µM (active)	–
Cc1cccc(C=NNc2cc(N3CCOCC3)nc(OCCc3ccccn3)n2)c1	1.32 µM (active)	–
C[C@]12CC[C@H](O)CC1=CCC1C2CC[C@]2(C)C(n3cnc4ccccc43)=CCC12 (stereo partly drawn)	23.5 µM (active)	–
CCN1CCN(CC(=O)Nc2ccc(-c3cccc4c(=O)cc(N5CCOCC5)oc34)c3sc4ccccc4c23)CC1	0.743 µM (active)	–
COc1cc2ncn(-c3cc(OCc4ccccc4C(F)(F)F)c(C(N)=O)s3)c2cc1OC	0.662 µM (active)	–
O=C(CCCCCCC(=O)Nc1ccc([C@H]2O[C@@H](CSc3nc(-c4ccccc4)c(-c4ccccc4)o3)C[C@@H](c3ccc(CO)cc3)O2)cc1)NO	14.8 µM (active)	–
Cn1c(=O)n(-c2ccc(C(C)(C)C#N)cc2)c2c3cc(-c4cnc5ccccc5c4)ccc3ncc21	0.0662 µM (active)	–
COC(=O)Nc1ccc(-c2nc(N3CCOCC3)c3cnn(C4CCN(Cc5cccnc5)CC4)c3n2)cc1	0.743 µM (active)	–
COCCOc1ccc2c(c1)ncn2-c1ccc2cccc(N3CCC(N)CC3)c2n1	11.8 µM (active)	–
CN1c2cc(O)c(N=NC(N)=O)cc2CC1S(=O)(=O)O (stereo not drawn)	–	10% (inactive)
CC(C)=CCCC(C)=CCCC(C)=CCSc1ccccc1C(=O)O	0.833 µM (active)	–
COc1cc(-c2nn(C3CCC(N4CCN(C(C)=O)CC4)CC3)c3ncnc(N)c23)ccc1NC(=O)c1cc2ccccc2n1C (stereo not drawn)	1.87 µM (active)	–
COc1cc(C(=O)N2CCC(N3CCN(C)CC3)CC2)ccc1Nc1ncc2c(n1)N(C)c1ccccc1C(=O)N2C	18.7 µM (active)	–
NC1(Cc2ccc(Cl)cc2)CCN(c2ncnc3[nH]ccc23)CC1	5.26 µM (active)	–
COc1cc2c(Nc3ccc(NC(=O)c4ccccc4)cc3)ncnc2cc1OCCCN1CCOCC1	5.26 µM (active)	–

Assay: qHTS of pediatric cancer cell lines to identify multiple opportunities for drug repurposing: Primary screen for A673 cells (AID 1347092); also: nearly all actives have a fitted effect of over 45% in size; as to activity change, negative = cytotoxic: % is scaled to controls: 0 for no effect and ±100 for the full control effect
Settings: A673 Ewing sarcoma viability, CellTiter-Glo ATP luminescence, 48 h; series mostly up to 46 µM; activity change, negative = cytotoxic: at the top concentration
Procedure, shortened: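 Cells are plated, rested 5 h, dosed by pintool, incubated 48 h, then lysed with CellTiter-Glo and read by luminescence. DMSO is the neutral control; bortezomib at 2.3 uM final is the positive control.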

SMILES	Potency	activity change, negative = cytotoxic
Fc1cc(-c2cccc3ncc(-c4cnn(C5CCNCC5)c4)nc23)cc(F)c1CN1CCOCC1	18.7 µM (active)	–
O=C(Nc1nc2cccc(-c3ccc(CN4CCS(=O)(=O)CC4)cc3)n2n1)C1CC1	11.8 µM (active)	–
C[C@@H](Oc1cc(-c2cnn(C3CCNCC3)c2)cnc1N)c1c(Cl)ccc(F)c1Cl	14.8 µM (active)	–
CN(C)CCCN=c1c2ccccc2n(C)c2[nH]c(=O)n(C)c(=O)c12	2.96 µM (active)	–
CC(=O)Nc1sc2c(c1-c1nc3ccccc3s1)CNC2	18.7 µM (active)	–
Nc1nccc(Oc2ccc(NC(=O)c3c[nH]cc(-c4ccc(F)cc4)c3=O)cc2F)c1Cl	5.9 µM (active)	–
CC1(O)CC(c2nc(-c3ccc4ccc(-c5ccccc5)nc4c3)c3c(N)nccn23)C1 (stereo not drawn)	23.5 µM (active)	–
Nc1cccc(-c2cc3c(Oc4cccc(O)c4)ncnc3[nH]2)c1	14.8 µM (active)	–
Cc1cc(CN2CCN(c3c(Br)cnc4nc(-c5ccc(N6CCN(C)CC6)cc5)[nH]c34)CC2)no1	23.5 µM (active)	–
COc1cc2c(Oc3ccc4[nH]c(C)cc4c3F)ncnc2cc1OCCCN1CCCC1	18.7 µM (active)	–
CC(=O)c1c(C)c2cnc(Nc3ccc(N4CCNCC4)cn3)nc2n(C2CCCC2)c1=O	14.8 µM (active)	–
Cn1cncc1[C@@](N)(c1ccc(Cl)cc1)c1ccc2c(c1)c(-c1cccc(Cl)c1)cc(=O)n2C	23.5 µM (active)	–
Cc1cn2c(-c3cn[nH]c3)cnc2c(Nc2ccc(C(=O)N3CCNCC3)cc2F)n1	14.8 µM (active)	–
Cc1cc(N2CCOCC2)cc2[nH]c(-c3c(NC[C@@H](O)c4cccc(Cl)c4)cc[nH]c3=O)nc12	0.296 µM (active)	–
Cc1cccc(C=NNc2cc(N3CCOCC3)nc(OCCc3ccccn3)n2)c1	7.43 µM (active)	–
C[C@]12CC[C@H](O)CC1=CCC1C2CC[C@]2(C)C(n3cnc4ccccc43)=CCC12 (stereo partly drawn)	14.8 µM (active)	–
CCN1CCN(CC(=O)Nc2ccc(-c3cccc4c(=O)cc(N5CCOCC5)oc34)c3sc4ccccc4c23)CC1	2.35 µM (active)	–
CCOC(=O)C1=C(C)NC2=C(C(=O)CC(C)(C)C2)C1c1ccc(-c2ccccc2)cc1 (stereo not drawn)	3.72 µM (active)	–
COc1cc2ncn(-c3cc(OCc4ccccc4C(F)(F)F)c(C(N)=O)s3)c2cc1OC	0.469 µM (active)	–
O=C(CCCCCCC(=O)Nc1ccc([C@H]2O[C@@H](CSc3nc(-c4ccccc4)c(-c4ccccc4)o3)C[C@@H](c3ccc(CO)cc3)O2)cc1)NO	4.69 µM (active)	–
Cn1c(=O)n(-c2ccc(C(C)(C)C#N)cc2)c2c3cc(-c4cnc5ccccc5c4)ccc3ncc21	0.0296 µM (active)	–
COC(=O)Nc1ccc(-c2nc(N3CCOCC3)c3cnn(C4CCN(Cc5cccnc5)CC4)c3n2)cc1	4.69 µM (active)	–
COCCOc1ccc2c(c1)ncn2-c1ccc2cccc(N3CCC(N)CC3)c2n1	4.69 µM (active)	–
CN1c2cc(O)c(N=NC(N)=O)cc2CC1S(=O)(=O)O (stereo not drawn)	–	-9.89% (inactive)
CC(C)=CCCC(C)=CCCC(C)=CCSc1ccccc1C(=O)O	5.9 µM (active)	–
COc1cc(-c2nn(C3CCC(N4CCN(C(C)=O)CC4)CC3)c3ncnc(N)c23)ccc1NC(=O)c1cc2ccccc2n1C (stereo not drawn)	0.235 µM (active)	–
COc1cc(C(=O)N2CCC(N3CCN(C)CC3)CC2)ccc1Nc1ncc2c(n1)N(C)c1ccccc1C(=O)N2C	11.8 µM (active)	–
COc1cccc(-c2ccc(NC(=O)C3=C(C(=O)O)CCC3)c(F)c2)c1	5.9 µM (active)	–
C[C@H]1C[C@@H]2[C@@H]([C@@H](O)C[C@@]3(C)[C@H]2CC[C@]3(O)C(=O)CO)[C@@]2(C)C=CC(=O)C=C12	–	10.6% (inactive)
COc1cc2c(Nc3ccc(NC(=O)c4ccccc4)cc3)ncnc2cc1OCCCN1CCOCC1	14.8 µM (active)	–
